According to the supplement of paper PMC11060735:
Several values for one entry are separate records, joined by “and”; a condition that tells them apart may be missing. Equal entries are not always repeated. Structures can show the parent of a compound that is named as a salt. Out of some 1,800 compounds screened, about 50 (3%) showed activity. The sample holds actives, similar compounds and a random draw of the others, so the mix is not that of the screen. Values without a mark were called inactive.

What follows are molecules tested on mouse p16Ink4a+/- lung fibroblasts (INKBRITE, bleomycin-injured) (assay: percentage of GFP+ (p16Ink4a+) fibroblasts among all cells in well; higher = less depletion of p16Ink4a+ cells, active = 20 or less). Conditions: 1 µM; 3 days.

Structure (SMILES)	percentage of GFP+
CCN1/C(=C/C(C)=O)Sc2ccc(OC)cc21	50.3%
CC1(C)CC(=O)c2c(C(F)(F)F)nn(-c3ccc(C(N)=O)c(N[C@H]4CC[C@H](OC(=O)CN)CC4)c3)c2C1	6.23% (active)
O=C(O)CCNC(=O)c1ccccc1 [Betamipron]	46%
CC(C)(OCc1nn(Cc2ccccc2)c2ccccc12)C(=O)O [Bindarit]	45.3%
COc1ccc2[nH]c(S(=O)Cc3ncc(C)c(OC)c3C)nc2c1 (centres undefined) [Esomeprazole; Omeprazole]	43.4% and 32.8%
COc1cc([C@@H]2c3cc4c(cc3[C@@H](O[C@@H]3O[C@@H]5CO[C@@H](C)O[C@H]5[C@H](O)[C@H]3O)[C@H]3COC(=O)[C@H]23)OCO4)cc(OC)c1O [Etoposide]	19.3% (active)
COc1ccc(CNC(=O)Nc2ncc([N+](=O)[O-])s2)cc1 [N-(4-Methoxybenzyl)-N'-(5-Nitro-1,3-Thiazol-2-Yl)Urea]	43.1%
CC[C@H](C)[C@H]1O[C@]2(CC[C@@H]1C)C[C@@H]1C[C@@H](C/C=C(\C)[C@@H](O[C@H]3C[C@H](OC)[C@@H](O[C@H]4C[C@H](OC)[C@@H](O)[C@H](C)O4)[C@H](C)O3)[C@@H](C)/C=C/C=C3\CO[C@@H]4[C@H](O)C(C)=C[C@@H](C(=O)O1)[C@]34O)O2 [Ivermectin]	37.9%
Cc1cc(C2CCCCC2)n(O)c(=O)c1 [Ciclopirox]	29.6% and 35.5%
O=C(O)c1ccccc1 [Benzoic Acid]	44.8%
Cc1ccc(=O)n(-c2ccccc2)c1 [Pirfenidone]	46%
CC(C)(C#N)c1cc(Cn2cncn2)cc(C(C)(C)C#N)c1 [Anastrozole]	45.5%
COc1ccc(COc2ccc(Cc3cnc(N)nc3N)cc2OC)cc1	33.4%
O=C(O)COCCN1CCN(C(c2ccccc2)c2ccc(Cl)cc2)CC1 (centres undefined) [Cetirizine]	46.1%
COc1ccc(-c2nc(N3CCOCC3)c3sc(CN(C)c4ncc(C(=O)NO)cn4)cc3n2)cn1 [Fimepinostat]	3.62% (active)
COc1ccc(Cn2ccc3ccc(C(=O)NO)cc32)cc1	47.2%
CCNC(=O)c1noc(-c2cc(C(C)C)c(O)cc2O)c1-c1ccc(CN2CCOCC2)cc1 [Luminespib (NVP-AUY922)]	6.33% (active)
N#C/C(=C\c1ccc(O)c(O)c1)C(=O)NCc1ccccc1 [Tyrphostin Ag 490]	42.9%
C=CCNC(N)=S [Allylthiourea]	35%
CC(C(=O)O)c1ccc2c(c1)[nH]c1ccc(Cl)cc12 (centres undefined) [Carprofen]	45.4%
CC(C)c1nc(N(C)S(C)(=O)=O)nc(-c2ccc(F)cc2)c1/C=C/[C@@H](O)C[C@@H](O)CC(=O)O [Rosuvastatin, Rosuvastatin Calcium]	41.7%
Nc1nccc(Oc2ccc(NC(=O)c3cncc(-c4ccc(F)cc4)c3O)cc2F)c1Cl	49.5%
O=C(c1ccc(OCCN2CCCCC2)cc1)c1c(-c2ccc(O)cc2)sc2cc(O)ccc12 [Raloxifene]	16.8% (active)
COc1cc(Nc2nc3ccccc3nc2NS(=O)(=O)c2ccc(NC(=O)c3ccc(C)c(OC)c3)cc2)cc(OC)c1	37.4%
CC(C)Cc1ccc(C(C)C(=O)O)cc1 (racemic)	48.8%

Structure (SMILES)	percentage of GFP+
CNC(=O)c1c(F)cccc1Nc1nc(Nc2cc3c(cc2OC)CCN3C(=O)CN(C)C)nc2[nH]ccc12	50.1%
CC(C)C[C@H](NC(=O)[C@H](CCc1ccccc1)NC(=O)CN1CCOCC1)C(=O)N[C@@H](Cc1ccccc1)C(=O)N[C@@H](CC(C)C)C(=O)[C@@]1(C)CO1 [Carfilzomib]	4.67% (active)
CC(=O)Oc1cc2c(s1)CCN(C(C(=O)C1CC1)c1ccccc1F)C2 (centres undefined) [Prasugrel]	49.3%
CCC(=O)N1CCN(c2ccc(-n3c(=O)ccc4cnc5ccc(-c6cnc7ccccc7c6)cc5c43)cc2C(F)(F)F)CC1 [Torin 1]	46%
Cc1cnc(NC(=O)Nc2cc(Br)c(C)cc2OC[C@@H]2CNCCO2)cn1	28.6%
Cn1cc(/C=C/C(=O)c2cccc(F)c2)cc1/C=C/C(=O)NO	54%
C#Cc1cccc(Nc2ncnc3cc(OCCOC)c(OCCOC)cc23)c1 [Erlotinib]	7.35% (active)
C=C(c1ccc(C(=O)O)cc1)c1cc2c(cc1C)C(C)(C)CCC2(C)C [Bexarotene]	46%
COC(=O)C1=C(C)N=C(C)/C(=C(/O)OC)C1c1ccccc1[N+](=O)[O-] (centres undefined) [Nifedipine]	34.3%
Cc1ccc([N+](=O)[O-])cc1S(=O)(=O)N(C)/N=C/c1cnc2ccc(Br)cn12	3.79% (active)
CCOC(=O)[C@H](CCc1ccccc1)N[C@H]1CS[C@H](c2cccs2)CN(CC(=O)O)C1=O [Temocapril]	45.2%
CC(C)C[C@@H](C=O)NC(=O)[C@H](CC(C)C)NC(=O)[C@H](CC(C)C)NC(=O)OCc1ccccc1	7.69% (active)
O=C(O)c1ccc2c(c1)nc(Nc1cccc(Cl)c1)c1ccncc12 [Silmitasertib]	43.8%
CCCCOc1ccc(C(=O)CCN2CCCCC2)cc1 [Dyclonine]	47.1%
CC(=O)C1=C(O)C=C2Oc3c(C(C)=O)c(O)c(C)c(O)c3[C@]2(C)C1=O [(+)-Usniacin]	45.5%
COC[C@H](NC(=O)c1cnc(C)s1)C(=O)N[C@@H](COC)C(=O)N[C@@H](Cc1ccccc1)C(=O)C1(C)CO1 (some centres undefined) [Oprozomib]	5.21% (active)
CC[C@]1(O)C[C@@H]2CN(CCc3c([nH]c4ccccc34)[C@@](C(=O)OC)(c3cc4c(cc3OC)N(C=O)[C@@H]3C45CCN4CC=C[C@](CC)([C@H]45)[C@@H](OC(C)=O)[C@]3(O)C(=O)OC)C2)C1 (some centres undefined) [Vincristine]	16.5% (active)
CC(C)(F)C[C@H](N[C@@H](c1ccc(-c2ccc(S(C)(=O)=O)cc2)cc1)C(F)(F)F)C(=O)NC1(C#N)CC1 [Odanacatib]	44.3%
CN1CCc2c(c3ccccc3n2Cc2ccc(C(=O)NO)cc2)C1 [Tubastatin A HCl]	53.9% and 45%
CC1(C)CC(=O)c2c(C(F)(F)F)nn(-c3ccc(C(N)=O)c(N[C@H]4CC[C@H](O)CC4)c3)c2C1	6.92% (active)
CC1(C)CCC(C)(C)c2cc(NC(=O)c3ccc(C(=O)O)cc3)ccc21 [Tamibarotene]	28.2%
CN(Cc1ccc(C(C)(C)C)cc1)Cc1cccc2ccccc12 [Butenafine]	51.2%
c1coc(CNc2ncnc3[nH]cnc23)c1 [Kinetin]	41.6%
CC(C)c1cc(C(C)C)c(CC(=O)NS(=O)(=O)Oc2c(C(C)C)cccc2C(C)C)c(C(C)C)c1 [Avasimibe]	53.1%
OCc1c[nH]c2ccccc12 [Indole-3-carbinol]	47%

Structure (SMILES)	percentage of GFP+
CCCSc1nc(N[C@@H]2C[C@H]2c2ccc(F)c(F)c2)c2nnn([C@@H]3C[C@H](OCCO)[C@@H](O)[C@H]3O)c2n1 [Ticagrelor]	30.8%
OC1(c2ccc(Cl)c(C(F)(F)F)c2)CCN(CCCC(c2ccc(F)cc2)c2ccc(F)cc2)CC1 [Penfluridol]	55.9%
CCC(CC)CC1(C(=O)Nc2ccccc2SC(=O)C(C)C)CCCCC1 [Dalcetrapib]	37.6%
Cc1nc(-c2ccc(OCC(C)C)c(C#N)c2)sc1C(=O)O [Febuxostat]	42.1%
COc1ccc2cccc(CCNC(C)=O)c2c1 [Agomelatine]	39.1%
Cc1cc(N2CCOCC2)ccc1Nc1nc(NC2CCCCC2)c2[nH]cnc2n1	33.6%
CC(C)(C)c1cc(C(C)(C)C)c(NC(=O)c2cnc3ccccc3c2O)cc1O [Ivacaftor]	38%
Cn1c(=O)c(F)c(Nc2ccc(I)cc2F)c2c(=O)n(C[C@@H](O)CO)cnc21	28.4%
N#CC1(c2ccc(NC(=O)c3cccnc3NCc3ccncc3)cc2)CCCC1 [Apatinib]	28%
CCCC(C)NC(=O)c1ccc(Cl)c(Cl)c1 (centres undefined)	45.8%
CC(C)c1ccccc1Cc1cc(C(=O)Nc2ccc(S(=O)(=O)c3ccccc3C(C)(C)C)cc2)c(O)c(O)c1O	16.4% (active)
O=C(Nc1ccc(OC(F)(F)F)cc1)c1sccc1NCc1ccnc2ccccc12	30.4%
CN1CCN(CCCN2c3ccccc3Sc3ccc(C(F)(F)F)cc32)CC1 [Trifluoperazine]	52%
CCC(=O)Nc1cccc(Oc2nc(Nc3ccc(N4CCN(C)CC4)cc3OC)ncc2Cl)c1	42.3%
Nc1cccc2c1CN(C1CCC(=O)NC1=O)C2=O (centres undefined) [Lenalidomide]	46%
CS(=O)(=O)N1CCN(Cc2cc3nc(-c4cccc5[nH]ncc45)nc(N4CCOCC4)c3s2)CC1	36.8%
Nc1ccn([C@@H]2O[C@H](CO)[C@@H](O)[C@@H]2O)c(=O)n1 [Cytarabine]	26.8%
CC/C(=C(\c1ccccc1)c1ccc(OCCN(C)C)cc1)c1ccccc1 [Tamoxifen]	34.9%
O=C(/C=C\n1cnc(-c2cc(C(F)(F)F)cc(C(F)(F)F)c2)n1)N1CC(F)(F)C1	24.1%
COc1cc(OC)c(/C=C/S(=O)(=O)Cc2ccc(OC)c(NCC(=O)O)c2)c(OC)c1 [Rigosertib]	27.9%
O=C(Nc1ccccc1Br)N[C@@H]1CCN(c2ccc(C(F)(F)F)cn2)C1	39.1%
CC(C)[C@H](C(=O)Nc1ccc(C(=O)NO)cc1)c1ccccc1	9.62% (active)
CC(C)(C)C(=O)OCOP(=O)(COCCn1cnc2c(N)ncnc21)OCOC(=O)C(C)(C)C [Adefovir Dipivoxil]	19.4% (active)
CC[C@]1(O)C[C@@H]2CN(CCc3c([nH]c4ccccc34)[C@@](C(=O)OC)(c3cc4c(cc3OC)N(C)[C@@H]3C45CCN4CC=C[C@](CC)([C@H]45)[C@@H](OC(C)=O)[C@]3(O)C(=O)OC)C2)C1 (some centres undefined) [Vinblastine]	24.8%
